# Assay results taken from PubChem BioAssay AID1345085 (National Center for Advancing Translational Sciences (NCATS), 2018).
# Inconclusive results are not listed. Activity calls are given as the source filed them. The call rests on the fitted dose curve; in most records, active means well fitted cell-killing curve with a large enough effect; inconclusive means small, poorly fitted or top-dose-only effect, or effect the other way; inactive means no such curve, though single readings can be large or run the other way. *1 amine or outer side, *2 acyl side, *3 side chain or, on linkers, in order; H or OH if unused. Where a SMILES comes first, the peptide text is derived from it. Bridges are numbered along the chain shown (N, C = ends). Roman numbers before positions name the chains, in order. [ ]: non-standard residue; d: D form. Actinocin(9to1) = Cc1c2oc3c(C)ccc(C(=O)[*:1])c3nc-2c(C(=O)[*:2])c(N)c1=O; NMeV = CN[C@H](C(=O)O)C(C)C; Sar = CNCC(=O)O
# System: Jar
# Test: Confirmatory qHTS for gynecologic anti-cancer compounds from libraries of approved drugs and bioactive compounds; further: nearly all actives have a fitted effect of over 55% in size
# Details: gynecologic cancer cell panel viability, ATPlite luminescence, 48 h; series mostly up to 57.6 µM
# In short: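 Viability is measured as ATP-dependent luciferase light using ATPlite, read 15 min after reagent addition at room temperature. Compounds, in DMSO, span 57.5 uM down to 0.977 nM over 11 threefold steps for 48 h.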
# Potency means the concentration at half of the fitted maximal effect.
row,SMILES,Potency
1,CC(C)n1c(/C=C/[C@@H](O)C[C@@H](O)CC(=O)O)c(-c2ccc(F)cc2)c2ccccc21,10.9 µM (active)
2,Cc1cc(Nc2nc(N[C@@H](C)c3ccc(F)cc3)c(C#N)cc2F)n[nH]1,2.73 µM (active)
3,COc1cc(Nc2c(C#N)cnc3cc(OCCCN4CCN(C)CC4)c(OC)cc23)c(Cl)cc1Cl,24.3 µM (active)
4,C#C[C@]1(O)CC[C@H]2[C@@H]3CCC4=CC(=O)CC[C@@H]4[C@H]3CC[C@@]21CC,inactive
5,Cc1nc(NC(=O)N2CCCC2C(N)=O)sc1-c1csc(C(C)(C)C)n1 (centres undefined),21.7 µM (active)
6,COc1c(C)c2c(c(O)c1C/C=C(\C)CCC(=O)OCCN1CCOCC1)C(=O)OC2,inactive
7,Cc1ccc(C(N)=O)cc1Nc1nccc(-c2cn(C(C)C)c3cnccc23)n1,6.85 µM (active)
8,CCN(CC)CCNC(=O)c1c(C)[nH]c(/C=C2\C(=O)Nc3ccc(F)cc32)c1C,25.1 µM (active)
9,O=C(Nc1cccnc1)N1CCC(Cc2cccc(Oc3ccc(C(F)(F)F)cn3)c2)CC1,9.68 µM (active)
10,O=C(c1ccc(/C=C/c2n[nH]c3ccccc23)cc1)N1CCNCC1,30.6 µM (active)
11,CC(C)C[C@H](NC(=O)[C@H](Cc1ccccc1)NC(=O)c1cnccn1)B(O)O,0.0485 µM (active)
12,CC(C)n1nc(-c2cc3cc(O)ccc3[nH]2)c2c(N)ncnc21,5.44 µM (active)
13,COC(C)(C)CCn1nc(Nc2c(C)cccc2C)c2cnc(Nc3ccc(OCCN4CCCC4)c(F)c3)nc21,27.3 µM (active)
14,Cc1cnc(Nc2ccc(CN3CCOCC3)cc2)nc1Nc1cccc(S(=O)(=O)NC(C)(C)C)c1,9.68 µM (active)
15,Cn1cnc2c(F)c(Nc3ccc(Br)cc3F)c(C(=O)NOCCO)cc21,inactive
16,S=c1nc[nH]c2nc[nH]c12,13.7 µM (active)
17,C[C@@]1(C(=O)Nc2ccc(F)nc2)CCCN1c1nc(Nc2cc(C3CC3)[nH]n2)c2cccn2n1,8.63 µM (active)

row,SMILES,Potency
1,O=C(CCCCCCC(=O)Nc1ccccc1)NO,3.85 µM (active)
2,CCCCN(CCCC)C(=O)CN1C[C@H](c2ccc3c(c2)OCO3)[C@@H](C(=O)O)[C@@H]1c1ccc(OC)cc1,inactive
3,Cc1nc(Nc2ncc(C(=O)Nc3c(C)cccc3Cl)s2)cc(N2CCN(CCO)CC2)n1,21.7 µM (active)
4,Cc1ccc(C(=O)N(CCCN)C(c2oc3cc(Cl)ccc3c(=O)c2Cc2ccccc2)C(C)C)cc1 (centres undefined),0.0137 µM (active)
5,C1CCC(C(CC2CCCCN2)C2CCCCC2)CC1 (centres undefined),24.3 µM (active)
6,Cc1nc(N)nc(N)c1-c1ccc(Cl)c(Cl)c1,4.85 µM (active)
7,CCCCc1nc2cc(/C=C/C(=O)NO)ccc2n1CCN(CC)CC,1.22 µM (active)
8,O=C(c1ccc(F)c(F)c1Nc1ccc(I)cc1F)N1CC(O)([C@@H]2CCCCN2)C1,21.7 µM (active)
9,"Cc1c2oc3c(C)ccc(C(=O)N[C@@H]4C(=O)N[C@H](C(C)C)C(=O)N5CCC[C@H]5C(=O)N(C)CC(=O)N(C)[C@@H](C(C)C)C(=O)O[C@@H]4C)c3nc-2c(C(=O)N[C@@H]2C(=O)N[C@H](C(C)C)C(=O)N3CCC[C@H]3C(=O)N(C)CC(=O)N(C)[C@@H](C(C)C)C(=O)O[C@@H]2C)c(N)c1=O (I: T[dV]P[Sar][NMeV] / II: T[dV]P[Sar][NMeV]; ester I:1-I:C, II:1-II:C; linker I:N-II:N via Actinocin(9to1))",1.72 µM (active)
10,CN1C2CCC1CC(OC(=O)[C@H](CO)c1ccccc1)C2 (some centres undefined),inactive
11,CN1C(=O)C(Cc2c[nH]c3ccccc23)NC1=S (centres undefined),inactive
12,COc1cccc2c1C(=O)c1c(O)c3c(c(O)c1C2=O)C[C@@](O)(C(=O)CO)C[C@@H]3O[C@H]1C[C@H](N)[C@H](O[C@@H]2CCCCO2)[C@H](C)O1,13.7 µM (active)
13,Cn1cnc2c(F)c(Nc3ccc(Br)cc3Cl)c(C(=O)NOCCO)cc21,inactive
14,CCCCc1oc2ccccc2c1C(=O)c1cc(I)c(OCCN(CC)CC)c(I)c1,79.4 µM (active)
15,CC(Oc1cc(-n2cnc3ccc(CN4CCN(C)CC4)cc32)sc1C(N)=O)c1ccccc1C(F)(F)F (centres undefined),3.06 µM (active)
16,CC[C@@]1(O)C(=O)OCc2c1cc1n(c2=O)Cc2cc3c(CN(C)C)c(O)ccc3nc2-1,7.69 µM (active)
17,Cc1ccc(C(=O)N(CCCN)C(c2nc3cc(Cl)ccc3c(=O)n2Cc2ccccc2)C(C)C)cc1 (centres undefined),0.0153 µM (active)
